# Shown are actives, neighbours in structure and some others; about 3% of the full set was active somewhere.
# SENP6 block – SENP6 protease inhibitors, primary screen, biochemical, luminescence, uHTS; AID 2599, 2010; Sentrin-specific protease 6 (Homo sapiens), Q9GZR1; inhibition, % at 10 µM; actives 1.8% (n = 330,000); Recombinant SENP6 catalytic domain, aminoluciferin luminescence;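 active = inhibition above about 50% at the single tested dose, limit read from the data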;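 also: plate controls were DMSO wells with enzyme for no effect and DMSO wells lacking enzyme for full effect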
# PPC-1+TRAIL kill – compounds killing PPC-1 cancer cells with TRAIL present, primary screen, TRAIL potentiator project, ATPLite luminescence, uHTS; AID 1443, 2008; cell killing (% activity), % at 4 µM or 5 µM; actives 0.41% (n = 220,000); PPC-1 cells + TRAIL, ATPLite viability luminescence;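 active = cell killing above 50% in the first pass at 4 µM, then a duplicate retest at 5 µM averaging 50% or more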;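 also: plate controls were cells with TRAIL plus DMSO for no effect and medium-only wells lacking cells for full effect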
# C8 TRAIL sens – viability loss with TRAIL in NB7+C8 cells, primary screen, TRAIL sensitizer project, cell-based, ATPlite luminescence; inhibition (viability loss, TRAIL sensitization), % at 10 µM; actives 1% (n = 360,000); AID 624354, 2012;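 active = compounds causing at least 50% loss of cell viability in the single-dose screen, relative to plate controls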
# SENP7 inh – SENP7 protease inhibitors, primary screen, biochemical, luminescence, uHTS; AID 434973, 2010; recombinant SENP7, Z-RLRGG-aminoluciferin luminescence, 40 min; Sentrin-specific protease 7 (Homo sapiens), Q9BQF6; inhibition, % at 5 µM; actives 1.5% (n = 330,000);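 active = inhibition above about 50% at the single test dose, limit read from the data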;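 also: plate controls were DMSO with enzyme for no effect and no enzyme buffer wells for full effect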
# SENP8 block-1 – human SENP8 protease inhibitors, primary screen, biochemical, fluorescence, Nedd8 protein substrate, uHTS; actives 0.64% (n = 360,000); inhibition, % at 20 µM; AID 602440, 2012; recombinant SENP8; in the data active = inhibition mostly above about 40%, no sharp cut-off; inactive = mostly below about 27%
# Target sequence (Q96LD8 whole entry, looked up): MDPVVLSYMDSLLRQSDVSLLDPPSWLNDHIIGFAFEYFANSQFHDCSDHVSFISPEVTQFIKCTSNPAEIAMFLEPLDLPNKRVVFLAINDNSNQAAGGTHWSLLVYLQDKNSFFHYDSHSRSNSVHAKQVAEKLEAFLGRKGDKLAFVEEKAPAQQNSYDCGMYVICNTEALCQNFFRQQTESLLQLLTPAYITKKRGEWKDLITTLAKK
# SENP8 block-2 – SENP8 protease inhibitors, primary screen, biochemical, luminescence. actives 1.2% (n = 330,000). Sentrin-specific protease 8 (Homo sapiens), Q96LD8. inhibition, % at 10 µM. purified SENP8, Z-RLRGG-aminoluciferin cleavage; in the data active = inhibition above about 50%
# SENP8 conf – SENP8 protease inhibitors, retest, confirmation, biochemical, luminescence, single concentration; actives 40% (n = 6,200); inhibition, % at 12.5 µM; Recombinant SENP8, Z-RLRGG-aminoluciferin luminescence, 60 min; shares compounds with SENP7 inh; AID 488912, 2010;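 active = mean inhibition across replicates above about 50%, limit read from the data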
# SENP6 confirm – SENP6 protease inhibitors, confirmation, biochemical, luminescence, single concentration; shares compounds with SENP7 inh; recombinant SENP6, Z-RLRGG-aminoluciferin luminescence; inhibition, % at 12.5 µM; actives 58% (n = 6,200); AID 488915, 2010
# SENP7 confirm – SENP7 protease inhibitors, retest, confirmation, biochemical, luminescence, single concentration. shares compounds with SENP7 inh. recombinant SENP7, Z-RLRGG-aminoluciferin luminescence, 40 min. inhibition, % at 12.5 µM. actives 69% (n = 6,200)
# Casp3 select – caspase-3 protease inhibitors, confirmation, selectivity assay for SENP inhibitor project, biochemical, single concentration. shares compounds with SENP7 inh. inhibition, % at 12.5 µM. actives 60% (n = 6,200). purified caspase-3, Z-DEVD-aminoluciferin luminescence, 60 min;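 active = mean inhibition above about 50%, limit read from the data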;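 also: plate controls were enzyme with DMSO for no effect and wells without caspase-3 for full effect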
# Target sequence (P42574 28-227 limits assumed): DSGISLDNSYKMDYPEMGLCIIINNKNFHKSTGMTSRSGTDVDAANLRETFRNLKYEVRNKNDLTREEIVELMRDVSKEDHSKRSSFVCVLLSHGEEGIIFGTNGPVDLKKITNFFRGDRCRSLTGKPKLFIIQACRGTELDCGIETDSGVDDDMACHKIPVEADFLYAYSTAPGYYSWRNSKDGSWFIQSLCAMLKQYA
# Luc interf – luminescence interference (SENP counter-screen). shares compounds with SENP7 inh. Pre-incubated SENP8/Z-RLRGG-aminoluciferin, luciferase luminescence interference. inhibition, % at 12.5 µM. actives 39% (n = 6,200). AID 488919;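 active = mean inhibition above about 50% when retested at one dose, limit read from the data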;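 also: plate controls were DMSO wells with completed reaction for no effect and substrate without enzyme for full effect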
# The depositor's hits bear a star; i = inactive; x = no result given.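 The calls were made as follows, unless noted: active = mean inhibition above about 50% in the one-dose retest (limit read from the data); inactive = the rest.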
SMILES,SENP6 block,PPC-1+TRAIL kill,C8 TRAIL sens,SENP7 inh,SENP8 block-1,SENP8 block-2,SENP8 conf,SENP6 confirm,SENP7 confirm,Casp3 select,Luc interf
Cc1nn(CC(=O)Nc2ccc3c(c2)OCO3)c(C)c1Cl,-1,x,9,4,6,1,x,x,x,x,x
COc1cc(OC)cc(C(=O)NNC(=O)CN2C(=O)NC(C)(c3ccc(C)cc3)C2=O)c1 (stereo not drawn),-13,x,-15,1,3,-8,x,x,x,x,x
COC(=O)c1csc(-c2ccc(CO)o2)n1,x,x,10,x,-38,x,x,x,x,x,x
COC1=CC(=O)OC(c2ccccc2C(F)(F)F)C1 (stereo not drawn),x,x,9,x,12,x,x,x,x,x,x
Cc1c(C(=O)Nc2ccccn2)oc2c(Cl)cccc12,17,x,0,-3,2,-4,x,x,x,x,x
O=C(Nc1nc2ccccc2s1)c1ccc(OCC2CCCO2)cc1 (stereo not drawn),71*,22,67*,77*,-155,53*,42,73*,93*,62*,46
COc1ccc2nc(NC(=O)c3c(C)noc3C)sc2c1,78*,x,42,83*,i,73*,83*,81*,97*,88*,65*
CCC(C)c1c(O)nc(SCC(=O)N2CCCCCC2)[nH]c1=O (stereo not drawn),11,x,-1,0,-2,-2,x,x,x,x,x
CCC(c1nc2ccccc2[nH]1)N(CCCn1ccnc1)C(=O)c1ccc(C(F)(F)F)cc1 (stereo not drawn),x,x,-6,x,20,x,x,x,x,x,x
CC(C)c1ccc2oc(-c3cc(N)ccc3O)nc2c1,94*,28,66*,86*,-115,91*,44,91*,94*,70*,20
COc1ccc(N(CC(=O)NCc2ccc3c(c2)OCO3)S(C)(=O)=O)cc1OC,-12,16,-24,94*,5,-6,2,0,-2,-2,-2
CN1CCN(c2cc(N3CCN(C(=O)c4ccco4)CC3)c3c4c(onc24)-c2ccccc2C3=O)CC1,55*,x,19,21,65*,38,4,18,12,16,12
O=C(O)c1ccccc1C(=O)c1cccs1,-3,3,4,-6,12,-1,x,x,x,x,x
Cn1ccc(C(=O)NC(=S)Nc2ccc([N+](=O)[O-])cc2O)n1,72*,x,0,54*,17,56*,74*,72*,93*,75*,78*
COc1ccc(NC(=O)c2cccc(NC3=NC4CS(=O)(=O)CC4S3)c2)cc1Cl (stereo not drawn),-20,x,-1,-7,3,-11,x,x,x,x,x
COc1ccc2oc(C(=O)Nc3nccs3)c(C)c2c1,30,x,40,83*,-145,-5,15,34,39,41,20
COc1ccc(OC)c(/C=N/N2CCN(c3ccc(Cl)cc3)CC2)c1,-36,x,-13,-12,-5,-1,x,x,x,x,x

# Bioassay records as filed in PubChem BioAssay.
